# Target: HOXB9 (Homo sapiens, UniProt P17482 171-250)
# Experiment: PBM; 200 nM protein, PBS
# Settings: dsDNA, one strand shown
# Sequence of HOXB9 (Homo sapiens, UniProt P17482 171-250) (P17482 171-250): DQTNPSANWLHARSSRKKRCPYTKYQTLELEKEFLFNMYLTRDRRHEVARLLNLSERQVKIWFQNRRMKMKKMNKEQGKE
row,Sequence,binding signal
1,ATGATTTA,"10.6 upbm affinity estimate (log intensity, higher = more binding, comparable within an allelic series)"
2,ATAGATAA,"10.4 upbm affinity estimate (log intensity, higher = more binding, comparable within an allelic series)"
3,AAGTAATC,"9.94 upbm affinity estimate (log intensity, higher = more binding, comparable within an allelic series)"
4,AGAAATTA,"10.7 upbm affinity estimate (log intensity, higher = more binding, comparable within an allelic series)"
5,CATAATCG,"10.5 upbm affinity estimate (log intensity, higher = more binding, comparable within an allelic series)"
6,CATTACTA,"10.6 upbm affinity estimate (log intensity, higher = more binding, comparable within an allelic series)"
7,AATGCAAT,"10.3 upbm affinity estimate (log intensity, higher = more binding, comparable within an allelic series)"
8,AGGAATAA,"9.91 upbm affinity estimate (log intensity, higher = more binding, comparable within an allelic series)"
9,AGGCTAAT,"9.89 upbm affinity estimate (log intensity, higher = more binding, comparable within an allelic series)"
10,AAGATCAT,"9.78 upbm affinity estimate (log intensity, higher = more binding, comparable within an allelic series)"
11,AAGCAATA,"10.1 upbm affinity estimate (log intensity, higher = more binding, comparable within an allelic series)"
12,AATCAATA,"10.5 upbm affinity estimate (log intensity, higher = more binding, comparable within an allelic series)"
13,TACTGTAA,"10.2 upbm affinity estimate (log intensity, higher = more binding, comparable within an allelic series)"
14,AACATATG,"9.86 upbm affinity estimate (log intensity, higher = more binding, comparable within an allelic series)"
15,ATATTTCC,"9.97 upbm affinity estimate (log intensity, higher = more binding, comparable within an allelic series)"
16,ATTACGTC,"10 upbm affinity estimate (log intensity, higher = more binding, comparable within an allelic series)"
17,AATACCAT,"9.98 upbm affinity estimate (log intensity, higher = more binding, comparable within an allelic series)"
18,AAAATACC,"9.6 upbm affinity estimate (log intensity, higher = more binding, comparable within an allelic series)"
19,TAACTTAA,"10.2 upbm affinity estimate (log intensity, higher = more binding, comparable within an allelic series)"
20,ATATCTTC,"10 upbm affinity estimate (log intensity, higher = more binding, comparable within an allelic series)"
21,AATTGCTA,"10.7 upbm affinity estimate (log intensity, higher = more binding, comparable within an allelic series)"
22,CCATTTTC,"10.1 upbm affinity estimate (log intensity, higher = more binding, comparable within an allelic series)"
23,TAAACTAA,"10.3 upbm affinity estimate (log intensity, higher = more binding, comparable within an allelic series)"
24,CATTTAAA,"10.7 upbm affinity estimate (log intensity, higher = more binding, comparable within an allelic series)"
25,AACCCATT,"10.5 upbm affinity estimate (log intensity, higher = more binding, comparable within an allelic series)"
26,ATTTAATC,"10.8 upbm affinity estimate (log intensity, higher = more binding, comparable within an allelic series)"
27,AACAAATA,"10.1 upbm affinity estimate (log intensity, higher = more binding, comparable within an allelic series)"
28,CGTTTAAA,"10.2 upbm affinity estimate (log intensity, higher = more binding, comparable within an allelic series)"

# Target: T1, SIX6 (Homo sapiens, UniProt O95475 114-200, T139Q)
# T1 sequence: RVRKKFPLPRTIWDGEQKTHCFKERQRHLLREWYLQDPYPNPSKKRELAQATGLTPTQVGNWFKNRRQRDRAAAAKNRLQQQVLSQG
# Experiment: PBM; 200 nM protein, PBS
# Settings: dsDNA, one strand shown
row,Sequence,binding signal
1,AGATACCC,"11.2 upbm affinity estimate (log intensity, higher = more binding, comparable within an allelic series)"
2,GATACCCA,"11.2 upbm affinity estimate (log intensity, higher = more binding, comparable within an allelic series)"
3,CGGATCAC,"11.1 upbm affinity estimate (log intensity, higher = more binding, comparable within an allelic series)"
4,AGGTATCG,"11.1 upbm affinity estimate (log intensity, higher = more binding, comparable within an allelic series)"

# Target: T2, NKX2-6 (Homo sapiens, UniProt A6NCS4 118-204, R150C)
# T2 sequence: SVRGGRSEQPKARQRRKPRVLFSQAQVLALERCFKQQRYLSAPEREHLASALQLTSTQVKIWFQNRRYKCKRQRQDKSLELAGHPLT
# Experiment: PBM; 200 nM protein, PBS
# Settings: dsDNA, one strand shown
row,Sequence,binding signal
1,AGAGTGGC,"10.9 upbm affinity estimate (log intensity, higher = more binding, comparable within an allelic series)"
2,AATCCGCC,"9.75 upbm affinity estimate (log intensity, higher = more binding, comparable within an allelic series)"
3,CCCTGCCA,"9.63 upbm affinity estimate (log intensity, higher = more binding, comparable within an allelic series)"
4,CTACCGGC,"9.49 upbm affinity estimate (log intensity, higher = more binding, comparable within an allelic series)"
5,CTTGCCGC,"9.53 upbm affinity estimate (log intensity, higher = more binding, comparable within an allelic series)"
6,CAAGTGGA,"11.6 upbm affinity estimate (log intensity, higher = more binding, comparable within an allelic series)"
7,AGGCAGTC,"9.73 upbm affinity estimate (log intensity, higher = more binding, comparable within an allelic series)"
8,AGAGTGGA,"11 upbm affinity estimate (log intensity, higher = more binding, comparable within an allelic series)"

# Target: HOXB9 (Homo sapiens, UniProt P17482 171-250, R186Q)
# Experiment: PBM; 200 nM protein, PBS
# Settings: dsDNA, one strand shown
# Sequence of HOXB9 (Homo sapiens, UniProt P17482 171-250, R186Q) (P17482 171-250 R186Q): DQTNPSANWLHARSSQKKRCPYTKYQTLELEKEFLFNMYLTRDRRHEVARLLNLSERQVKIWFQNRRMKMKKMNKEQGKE
row,Sequence,binding signal
1,ATGATTTA,"10.4 upbm affinity estimate (log intensity, higher = more binding, comparable within an allelic series)"
2,ATAGATAA,"10.4 upbm affinity estimate (log intensity, higher = more binding, comparable within an allelic series)"
3,AAGTAATC,"9.94 upbm affinity estimate (log intensity, higher = more binding, comparable within an allelic series)"
4,AGAAATTA,"10.5 upbm affinity estimate (log intensity, higher = more binding, comparable within an allelic series)"
5,CATAATCG,"10.3 upbm affinity estimate (log intensity, higher = more binding, comparable within an allelic series)"
6,CATTACTA,"10.5 upbm affinity estimate (log intensity, higher = more binding, comparable within an allelic series)"
7,AATGCAAT,"10.2 upbm affinity estimate (log intensity, higher = more binding, comparable within an allelic series)"
8,AGGAATAA,"9.78 upbm affinity estimate (log intensity, higher = more binding, comparable within an allelic series)"
9,AGGCTAAT,"9.92 upbm affinity estimate (log intensity, higher = more binding, comparable within an allelic series)"
10,AAGATCAT,"9.78 upbm affinity estimate (log intensity, higher = more binding, comparable within an allelic series)"
11,AAGCAATA,"10.1 upbm affinity estimate (log intensity, higher = more binding, comparable within an allelic series)"
12,AATCAATA,"10.4 upbm affinity estimate (log intensity, higher = more binding, comparable within an allelic series)"
13,TACTGTAA,"10.1 upbm affinity estimate (log intensity, higher = more binding, comparable within an allelic series)"
14,AACATATG,"9.84 upbm affinity estimate (log intensity, higher = more binding, comparable within an allelic series)"
15,ATATTTCC,"9.85 upbm affinity estimate (log intensity, higher = more binding, comparable within an allelic series)"
16,ATTACGTC,"10.2 upbm affinity estimate (log intensity, higher = more binding, comparable within an allelic series)"
17,AATACCAT,"9.96 upbm affinity estimate (log intensity, higher = more binding, comparable within an allelic series)"
18,AAAATACC,"9.45 upbm affinity estimate (log intensity, higher = more binding, comparable within an allelic series)"
19,TAACTTAA,"10.1 upbm affinity estimate (log intensity, higher = more binding, comparable within an allelic series)"
20,ATATCTTC,"9.91 upbm affinity estimate (log intensity, higher = more binding, comparable within an allelic series)"
21,AATTGCTA,"10.6 upbm affinity estimate (log intensity, higher = more binding, comparable within an allelic series)"
22,CCATTTTC,"10 upbm affinity estimate (log intensity, higher = more binding, comparable within an allelic series)"
23,TAAACTAA,"10.1 upbm affinity estimate (log intensity, higher = more binding, comparable within an allelic series)"
24,CATTTAAA,"10.6 upbm affinity estimate (log intensity, higher = more binding, comparable within an allelic series)"
25,AACCCATT,"10.4 upbm affinity estimate (log intensity, higher = more binding, comparable within an allelic series)"
26,ATTTAATC,"10.7 upbm affinity estimate (log intensity, higher = more binding, comparable within an allelic series)"
27,AACAAATA,"9.97 upbm affinity estimate (log intensity, higher = more binding, comparable within an allelic series)"
28,CGTTTAAA,"9.99 upbm affinity estimate (log intensity, higher = more binding, comparable within an allelic series)"

# Source: paper PMC11006913
